Hit rate of the full screen: of about 2,400 compounds, about 750 (31%) were called active.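 Rule for the calls: active = median signal gain over dofetilide-blocked control wells reaching their mean plus 3 SD, so readout 1 at least 0; inactive = the rest.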 The list shows a part of the results.
Target: Voltage-gated inwardly rectifying potassium channel KCNH2 (Homo sapiens) (UniProt Q12809)
Experiment: hERG protection against dofetilide inhibition, confirmation, cell-based, thallium flux, duplicate retest, dofetilide IC70 (AID 1835)
Settings: hERG cell line, FluxOR thallium flux, dofetilide-blocked; at 10 µM; hits give high values

Sequence of Voltage-gated inwardly rectifying potassium channel KCNH2 (Homo sapiens) (Q12809 whole entry, looked up): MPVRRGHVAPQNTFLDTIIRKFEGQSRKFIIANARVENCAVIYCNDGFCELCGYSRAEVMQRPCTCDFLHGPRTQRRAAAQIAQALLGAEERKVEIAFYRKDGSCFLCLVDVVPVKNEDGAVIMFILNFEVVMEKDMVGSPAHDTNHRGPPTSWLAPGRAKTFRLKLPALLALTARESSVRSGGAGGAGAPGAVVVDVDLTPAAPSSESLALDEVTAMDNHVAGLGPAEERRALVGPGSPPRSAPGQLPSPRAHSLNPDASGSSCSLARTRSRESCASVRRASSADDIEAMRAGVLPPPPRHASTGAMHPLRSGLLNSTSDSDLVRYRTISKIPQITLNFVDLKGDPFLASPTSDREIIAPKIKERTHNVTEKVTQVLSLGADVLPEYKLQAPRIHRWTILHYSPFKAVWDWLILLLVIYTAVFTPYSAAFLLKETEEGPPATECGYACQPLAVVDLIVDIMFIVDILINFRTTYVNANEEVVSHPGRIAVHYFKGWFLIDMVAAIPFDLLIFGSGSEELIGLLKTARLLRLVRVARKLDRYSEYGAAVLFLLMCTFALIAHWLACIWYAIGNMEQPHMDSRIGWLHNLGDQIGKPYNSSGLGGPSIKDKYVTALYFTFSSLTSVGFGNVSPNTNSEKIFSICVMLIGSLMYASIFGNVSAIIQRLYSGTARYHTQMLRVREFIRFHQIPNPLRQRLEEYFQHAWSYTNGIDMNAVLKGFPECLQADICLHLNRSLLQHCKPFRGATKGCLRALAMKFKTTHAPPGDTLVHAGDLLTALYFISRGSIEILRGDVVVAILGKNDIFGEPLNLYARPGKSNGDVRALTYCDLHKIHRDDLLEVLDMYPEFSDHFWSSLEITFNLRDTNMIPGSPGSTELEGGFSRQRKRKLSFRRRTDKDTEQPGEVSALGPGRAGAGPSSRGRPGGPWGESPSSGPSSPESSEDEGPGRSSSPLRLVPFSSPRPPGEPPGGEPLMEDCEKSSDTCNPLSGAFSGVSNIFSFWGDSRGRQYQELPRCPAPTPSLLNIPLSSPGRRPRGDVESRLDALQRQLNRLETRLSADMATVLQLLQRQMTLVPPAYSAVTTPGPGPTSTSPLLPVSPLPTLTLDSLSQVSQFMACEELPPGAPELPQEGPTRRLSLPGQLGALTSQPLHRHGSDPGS

Row | Structure (SMILES) | activity increase over dofetilide control, less the hit threshold
1 | COc1ccc(-n2c(SCc3ccccn3)nc3c(c2=O)SCC3)cc1OC | 3% (active)
2 | COc1cccc(C(=O)CC(=O)C(=O)Nc2ccc(C)cc2Cl)c1 | 50% (active)
3 | O=C(Cn1nnc(-c2cccc(C(F)(F)F)c2)n1)N1CCCCCC1 | -8% (inactive)
4 | CCOc1ccc(C(=O)N/N=C/c2cc([N+](=O)[O-])cs2)cc1 | 0% (inactive)
5 | COc1ccc(C(=O)NNC(=O)C(=O)Nc2cccc3ccccc23)cc1 | 51% (active)
6 | CCOC(=O)c1sc(=S)n2c1[nH]c(=O)c1ccc(C(=O)OC)cc12 | 51% (active)
7 | Cc1cc(C(=O)NNC2CC(=O)N(c3ccc4ccccc4c3)C2=O)c(C)o1 (configuration not stated) | -6% (inactive)
8 | Cc1ccccc1Cn1nc(C)c(NC(=O)c2ccccc2)c1C | 25% (active)
9 | COc1cc2c(cc1OC)C(C)N(C(=S)NC(=O)c1ccccc1)CC2 (configuration not stated) | -18% (inactive)
10 | CNC(=O)COC(=O)c1cccc(S(=O)(=O)N2CCN(c3ccc(F)cc3)CC2)c1 | -20% (inactive)
11 | O=C(NC(=S)NCCc1ccccc1)c1cccc(Cl)c1 | 4% (active)
12 | Cc1ccc(S(=O)(=O)N2CCOCC2)cc1NC(=O)COC(=O)c1cccnc1Cl | -15% (inactive)
13 | CCNC(=S)Nc1scc(-c2ccccc2)c1C(=O)OCC | 5% (active)
14 | C[n+]1ccccc1COc1ccc(C(C)(C)C)cc1 | -15% (inactive)
15 | Cc1ccc(C(=O)Nc2sc3c(c2C(=O)O)CCCCC3)o1 | -22% (inactive)
16 | Cc1ccc(N2CCN(C(=O)N3CCCC3)CC2)cc1C | 5% (active)
17 | COc1ccc2nc(-n3c(O)c(C4=c5ccccc5=NC4=O)[nH]c3=S)sc2c1 | -14% (inactive)
18 | CC(Oc1ccc(Cl)cc1Cl)C(=O)NC(=S)N1CCc2ccccc21 (configuration not stated) | 36% (active)
19 | COc1ccc(COC(=O)C2CCN(S(=O)(=O)c3cccs3)CC2)cc1 | -27% (inactive)
20 | O=C(O)Cc1ccc(NC(=O)C2CC=CCC2C(=O)O)cc1 (configuration not stated) | -14% (inactive)
21 | CCOC(=O)c1nnn(CC(=O)Nc2cccc(F)c2)c1C(=O)OCC | -1% (inactive)
22 | Cc1ccc(Nc2cc(C)nn2-c2nc(C)cc(=O)[nH]2)cc1 | 40% (active)
23 | O=C(CSc1cn(CC(=O)N2CCCC2)c2ccccc12)NCC1CCCO1 (configuration not stated) | -28% (inactive)
24 | O=C(N=C1SC2CS(=O)(=O)CC2N1c1cccc(Cl)c1Cl)C1CCCO1 (configuration not stated) | -15% (inactive)
25 | CC1(C)CC(=O)c2c(nn(-c3ccccc3)c2-c2ccncc2)C1 | -7% (inactive)
26 | COc1ccc(C(=O)NC(=S)N(C)C2CCCCC2)cc1Br | -5% (inactive)

Row | Structure (SMILES) | activity increase over dofetilide control, less the hit threshold
27 | O=C(Nc1cccc(Br)c1)C1CCCC1 | -11% (inactive)
28 | Fc1ccccc1NC(=S)N/N=C/c1ccccc1Br | -20% (inactive)
29 | CC1CCCC(NC(=S)NC(=O)c2cncc(Br)c2)C1C (configuration not stated) | -10% (inactive)
30 | COc1ccc(-n2ncc3c2CC(C)(C)CC3NC(=O)c2cn[nH]c2)cc1 (configuration not stated) | -9% (inactive)
31 | CC(C)(C)c1ccc(C(=O)NC(=S)N2CCCCCC2)cc1 | 16% (active)
32 | O=c1c2cc(Br)ccc2nc(-c2cccc(Cl)c2)n1O | 102% (active)
33 | Oc1c(N=NC(=S)Nc2ccccc2F)c2ccccc2n1Cc1cccc(Cl)c1 | -1% (inactive)
34 | O=C(O)Cc1cc(I)c(Oc2ccc(O)c(I)c2)c(I)c1 | 18% (active)
35 | O=C(CCNS(=O)(=O)c1ccc(Cl)cc1)OCC(=O)N1CCN(C(=O)c2ccco2)CC1 | -17% (inactive)
36 | O=C(NC(=S)N1CCCc2ccccc21)c1ccc(Br)cc1 | 32% (active)
37 | O=C(NC(=S)N1CCc2ccccc21)c1ccc(Br)o1 | 12% (active)
38 | CCCOC(=S)NC(=O)c1sc2ccccc2c1Cl | 30% (active)
39 | COc1ccc(S(=O)(=O)Nc2ccc(O)c3ccccc23)cc1 | -21% (inactive)
40 | Cc1ccc(C(=O)CC(=O)c2cc(Cl)ccc2O)cc1 | 8% (active)
41 | Cc1cccc(/C=C/C(=O)c2cc(Br)ccc(=O)c2O)c1 | -14% (inactive)
42 | CC(Oc1ccc(Cl)cc1Cl)C(=O)Nc1cccnc1 (configuration not stated) | -23% (inactive)
43 | CSc1nc2ccc(S(=O)(=O)N3CCc4ccccc43)cc2s1 | 0% (inactive)
44 | O=C1C2CC=CCC2C(=O)N1c1ccc(Cc2ccncc2)cc1 (configuration not stated) | 3% (active)
45 | Cc1ccc2nc(-c3ccncc3)cc(C(=O)Nc3ccc4c(c3)OCCO4)c2c1 | -15% (inactive)
46 | CCC(=O)N1CCCc2ccccc21 | -8% (inactive)
47 | Cc1ccc(/C=C/C(=O)c2ccccc(=O)c2O)cc1C | 8% (active)
48 | Cc1ccccc1NC1=C/C(=N\S(=O)(=O)c2ccc(C(=O)O)cc2)c2ccccc2C1=O | -6% (inactive)
49 | COc1cc(NC(=O)c2ccc3c(c2)OCO3)ccc1NC(=O)c1cccs1 | -22% (inactive)
50 | CCN1C(=O)[C@H]2[C@@H](c3ccc(-c4ccc(OC)cc4)cc3)N[C@@](C)(C(=O)OC)[C@H]2C1=O | -4% (inactive)
51 | COc1ccc(OC)c(NC(=O)C(=O)NNC(=O)c2cccs2)c1 | 8% (active)
52 | COC(=O)c1c(NS(=O)(=O)c2ccc3ccccc3c2)sc2c1CCCC2 | 29% (active)

Row | Structure (SMILES) | activity increase over dofetilide control, less the hit threshold
53 | COc1cc(C2NC(=O)NC(O)(C(F)(F)F)C2C(C)=O)cc(OC)c1OC (configuration not stated) | -17% (inactive)
54 | Cc1cc(N2CCN(C)CC2)nc(N2CCOCC2)n1 | -6% (inactive)
55 | O=C(COc1ccc(Cl)cc1Cl)NC(=S)N1CCCc2ccccc21 | 21% (active)
56 | Cc1ccc(NC(=O)c2ccc(NC3=NC4CS(=O)(=O)CC4S3)cc2)cc1 (configuration not stated) | -14% (inactive)
57 | O=[N+]([O-])c1ccc(Nc2ccc(Cl)cc2)nc1 | -17% (inactive)
58 | CC(=O)Nc1ccc(S(=O)(=O)NC2(C(F)(F)F)C(=O)Nc3c2c(=O)[nH]c(=O)n3C)cc1 (configuration not stated) | -10% (inactive)
59 | CCOC(=O)c1sc2ncnc(NCc3ccco3)c2c1C | 34% (active)
60 | Oc1c(Br)cc(Cl)cc1C=Nc1ccccc1Br | 9% (active)
61 | Cc1ccc(Cl)cc1NC(=O)COC(=O)c1ccccc1O | -10% (inactive)
62 | S=c1nc(SCc2ccccc2)[nH]c2ccccc12 | 100% (active)
63 | COc1ccccc1NC1=C(NC(C)=O)C(=O)c2ccccc2C1=O | -7% (inactive)
64 | O=C(N1CCOCC1)N1CCC(n2nnc3ccccc32)CC1 | -8% (inactive)
65 | COc1ccc(S(=O)(=O)N(CCc2ccccc2)CC(=O)O)cc1 | -12% (inactive)
66 | CCOC(=O)c1c(NC(=S)NC)sc2c1CC(C)(C)SC2 | 79% (active)
67 | CCOc1cc(-n2ncc(C#N)c2N)nc(SC)n1 | -12% (inactive)
68 | Fc1cccc2sc(Nc3nnc(-c4ccccc4)o3)nc12 | 59% (active)
69 | CC1CCN(S(=O)(=O)c2ccc3nc(N4CCN(c5ccccc5)CC4)ccc3c2)CC1 | -22% (inactive)
70 | Cc1ccc(-n2c(=S)[nH]c3sc4c(c3c2=O)CCC4)cc1 | -1% (inactive)
71 | CCC(C)(C(=O)NC1CCCC1)N(C(=O)c1ccccn1)c1ccccc1 (configuration not stated) | -17% (inactive)
72 | N#CCCn1cc(/C=N/NC(=O)c2ccncc2)c(-c2ccc(F)cc2)n1 | -2% (inactive)
73 | Cc1nn(C(=O)CNC(=O)c2ccccc2)c(C)c1C | -17% (inactive)
74 | COc1cccc(/C=N/n2c(SC)nnc2-c2ccccc2)c1O | -2% (inactive)
75 | O=C(NCCOC(=O)c1ccc([N+](=O)[O-])cc1)c1cccnc1 | -4% (inactive)
76 | Cc1cccc(C)c1NC(=S)NC(=O)c1ccc(Br)o1 | 73% (active)
77 | Cc1nc(NC(=O)c2ccco2)sc1C(=O)O | -10% (inactive)
78 | O=C(NC(=S)Nc1nc2c(s1)CSc1ccccc1-2)c1ccccc1 | 21% (active)

Row | Structure (SMILES) | activity increase over dofetilide control, less the hit threshold
79 | CCCOc1ccc(C(=O)NNC(=S)NC(=O)c2ccccc2)cc1 | -36% (inactive)
80 | Cn1c2ccccc2c(=O)c2c(=O)n(Cc3ccco3)c(-c3ccc(Cl)cc3Cl)nc21 | -10% (inactive)
81 | O=C(COc1nsnc1N1CCOCC1)Nc1ccc(Cl)cc1 | -21% (inactive)
82 | CCOc1ccc(C(=O)NC(=S)N(Cc2ccccc2)Cc2ccccc2)cc1 | 73% (active)
83 | CCC(C)NC(=O)CSc1ncnc2sccc12 (configuration not stated) | -7% (inactive)
84 | CCOC(=O)c1c(/N=C/C2=C(O)CCCC2=O)sc2c1CCCC2 | -14% (inactive)
85 | Cc1ccc(C)c(Cn2c(O)c(N=NC(=S)Nc3ccccc3F)c3ccccc32)c1 | -2% (inactive)
86 | CC(Sc1n[nH]c(=O)[nH]c1=O)C(=O)OCc1ccccc1 (configuration not stated) | -11% (inactive)
87 | Cc1ccc(CNC(=O)c2ccc(CNc3c(N4CCCC4)c(=O)c3=O)cc2)cc1 | -7% (inactive)
88 | Oc1c(Cl)cc(CN2CCCCC2)c2cccnc12 | -6% (inactive)
89 | COc1ccc(OC)c(NC(=O)C(=O)NNC(=O)C23CC4CC(CC(C4)C2)C3)c1 | 83% (active)
90 | COc1ccc(N2CCN(S(=O)(=O)c3ccc(Br)s3)CC2)cc1 | -14% (inactive)
91 | Cc1noc(C)c1-c1nnc(-c2ccc(C(F)(F)F)cc2)o1 | -11% (inactive)
92 | O=C1c2nc3cc(-c4ccco4)[nH]n3c(=O)c2CN1Cc1ccccc1 | -10% (inactive)
93 | COc1ccc(S(=O)(=O)N2CCCC(C(=O)Nc3ccc(OC)c(OC)c3)C2)cc1 (configuration not stated) | -22% (inactive)
94 | CN(C)/C=C1/C(=O)N(c2ccc([N+](=O)[O-])cc2)N=C1c1ccccc1 | 2% (active)
95 | O=C(Nc1ccc(Cl)cc1)Nn1cnnc1 | -14% (inactive)
96 | CCc1c(C)sc(NC(=O)CN2CCN(C(=O)c3ccco3)CC2)c1C(=O)OC | 1% (active)
97 | CNC(=O)CSc1nnc(-c2ccco2)n1-c1ccc(C)cc1 | -10% (inactive)
98 | Cc1[nH]n2c(=O)cc(C(C)(C)C)nc2c1-c1ccccc1 | 14% (active)
99 | CC(C)(C)SCCNC(=O)CN1C(=O)c2ccccc2S1(=O)=O | -4% (inactive)
100 | CCN(CC)c1ccc(NC(=S)NC(=O)c2cccs2)cc1 | 8% (active)
101 | COC(=O)c1ccc(/C=C/c2ccc3cccc(OC)c3n2)cc1 | -7% (inactive)
102 | CSc1ccc(C2NN=C(c3ccccc3)S2)cc1 (configuration not stated) | -11% (inactive)

— PubChem BioAssay AID1835 (Johns Hopkins Ion Channel Center, 2009)
